TDP1 cell noCPT – qHTS for Inhibitors of human tyrosyl-DNA phosphodiesterase 1 (TDP1): qHTS in cells in absence of CPT | 420,000 compounds, 15% hits | DT40 Tdp1-/- hTDP1 cells, no CPT, ATP luminescence, 48 h | AID 686978, 2013 | Potency, µM (highest dose often 46.2 µM), inactives show at the highest dose activity change, negative = growth inhibition, usual class: inhibitors; also: nearly all actives have a fitted effect of over 55% in size
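Growth kinetics read by CellTiter-Glo luminescence after ≥48 hr at 37 °C. Cells: DT40 Tdp1-/- stably carrying human TDP1, 400 per well, compound exposure in the absence of CPT (DMSO vehicle).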
DT40 TDP1 CPT – DT40-hTDP1 cell growth loss with CPT. chicken DT40 Tdp1-/-;hTDP1 cells + 20 nM CPT, ATP luminescence, 48 h. Potency, µM (series often up to 46.2 µM), without a hit: at the highest dose activity change, negative = growth inhibition, actives largely listed as inhibitors. 420,000 compounds, 12% hits; also: nearly all actives have a fitted effect of over 55% in size
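Cell growth measured by CellTiter-Glo luminescence after a minimum 48 h, 37 C compound exposure with 20 nM CPT in Tdp1-knockout DT40 cells stably expressing hTDP1, seeded 400/well; qHTS titration format.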
Gal4-VP16 FLuc – Gal4-VP16 reporter inhibition counter-screen. Drosophila S2 Gal4-VP16 UAS-luciferase, luminescence, 20 h. Potency, µM (titrated, usually from 53.6 µM), for the others: at the top dose activity, negative = inhibition, most hits filed as inhibitors. 310,000 compounds, 3.5% hits. AID 2546;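 also: Gal4-VP16 expression switched on by copper sulfate through the metallothionein promoter; nearly all actives have a fitted effect of over 50% in size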
RORgamma inh – ROR gamma (mouse) transcription inhibition | P51450 | Drosophila S2 Gal4-RORgamma UAS-luciferase reporter, 20 h | Potency, µM (top dose mostly 53.6 µM), without a hit: at the highest dose activity change, negative = inhibition, usual class: inhibitors | 310,000 compounds, 5.4% hits | AID 2551; also: nearly all actives have a fitted effect of over 60% in size
Target sequence (P51450 whole entry, looked up, the tested form may be a part): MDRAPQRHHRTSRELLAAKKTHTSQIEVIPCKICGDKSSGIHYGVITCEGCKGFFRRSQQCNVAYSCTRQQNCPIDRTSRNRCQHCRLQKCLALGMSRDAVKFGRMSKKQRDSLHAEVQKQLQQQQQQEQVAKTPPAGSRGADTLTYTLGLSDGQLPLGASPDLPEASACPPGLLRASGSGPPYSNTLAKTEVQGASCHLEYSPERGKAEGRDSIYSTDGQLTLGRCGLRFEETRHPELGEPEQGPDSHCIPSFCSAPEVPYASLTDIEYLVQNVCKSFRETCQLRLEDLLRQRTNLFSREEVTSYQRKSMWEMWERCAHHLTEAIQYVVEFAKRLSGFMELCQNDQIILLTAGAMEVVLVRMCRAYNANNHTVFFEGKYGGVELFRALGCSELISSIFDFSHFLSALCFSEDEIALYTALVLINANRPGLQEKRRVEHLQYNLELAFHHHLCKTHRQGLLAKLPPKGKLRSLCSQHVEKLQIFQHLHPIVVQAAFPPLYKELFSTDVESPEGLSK
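Stably transfected Drosophila Schneider cells are the test system, with ROR gamma fused to Gal4 and luciferase under UAS control; luminescence is read after 20 hr of 700 uM copper sulfate induction at ambient temperature.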
TDP1 inh – blocks human tyrosyl-DNA phosphodiesterase 1; recombinant TDP1, AlphaScreen DNA substrate cleavage; Potency, µM (series often up to 130 µM), for inactives: at the highest dose activity change, negative = inhibition, most hits filed as inhibitors; 350,000 compounds, 0.28% hits; AID 485290; also: nearly all actives have a fitted effect of over 40% in size
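Here, a 5' biotin and 3' phosphotyrosine-FITC DNA oligonucleotide reports Tdp1 activity: intact substrate bridges AlphaScreen beads, while cleavage leaves a 3' phosphate and drops signal. All incubations at room temperature.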
Numbers without * were called inactive; ? = inconclusive; nt = no result given; [ ] = dose if it differs, or a comment. An excerpt weighted towards active compounds, which were near 19% of everything screened. Calls follow the shape of the dose curve; as a rule, active = well fitted curve in the direction sought with a large enough effect; inconclusive = small, poorly fitted or top-dose-only effect, or another doubt; inactive = no such curve, though single readings can be large; an effect the other way counts as inactive or inconclusive. % is scaled to controls: 0 for no effect and ±100 for the full control effect; potency is read from the fitted curve at half-maximal effect.

SMILES	TDP1 cell noCPT	DT40 TDP1 CPT	Gal4-VP16 FLuc	RORgamma inh	TDP1 inh
CCOc1ccccc1NC(=O)N1CCCC(c2nc(-c3ccc(C)o3)no2)C1 (centres undefined)	?	?	-6.1%	-3.5%	0.0%
CCS(=O)(=O)Nc1cccc(C2=NN(S(=O)(=O)c3ccc(C)cc3)C(c3ccco3)C2)c1 (centres undefined)	?	-7.0%	-5.2%	9.0%	8.1%
Cc1ccc(F)cc1-c1nc(NC(C)C)nc2cc(-c3ccccc3)sc12	18.4µM*	?	nt	nt	nt
CCOc1ccc(C(=O)CCN2CCCCC2)cc1	?	20.6µM*	-8.8%	33.3%	-4.2%
O=C(CSc1nnc(-c2ccc(C(F)(F)F)cn2)s1)c1ccccc1	-22.1%	14.2%	-8.6%	-6.3%	2.4%
Cc1cc(SCC(=O)Nc2ccccc2)nc(C)n1	-23.4%	-7.1%	0.6%	-6.0%	6.3%
C=CCn1c(-c2cccn(Cc3ccc(Cl)cc3)c2=O)n[nH]c1=S	-0.5%	-25.4%	?	6.31µM*	-5.9%
COCCCNC(=O)c1ccc(-c2nc3ccccc3nc2-c2ccccc2)cc1	23.1µM*	?	nt	nt	nt
COC(=O)C1=C(COc2ccc(C=O)cc2OC)NC(=O)NC1c1cc(C)ccc1C (centres undefined)	14.6µM*	?	?	37.4%	0.0%
Cn1c(SCc2ccc(C(F)(F)F)cc2)nc2c([nH]c3ccccc32)c1=O	18.4µM*	9.2µM*	nt	nt	6.6%
COc1ccc2oc(C(=O)Nc3nc4ccc(S(C)(=O)=O)cc4s3)c(C)c2c1	16.4µM*	?	nt	nt	0.4%[0.505 µM]
CCCOc1ccc(Cc2c(COCC)[nH]c(=S)[nH]c2=O)cc1	-16.0%	-1.2%	-4.3%	-12.8%	-3.0%
Cc1ccccc1CN(C)CC(=O)Nc1c(C)cccc1C(C)C	3.26µM*	?	19.9%	1.6%	-5.4%
CCOC(=O)C1(CCOc2ccccc2)CCN(Cc2ccc(OCC)c(CO)c2)CC1	18.4µM*	14.6µM*	nt	nt	nt
COc1cc2c(cc1OC)CN(C(=O)/C=C/c1cc(OC)c(OC)c(OC)c1)CC2	9.2µM*	?	3.1%	-12.8%	nt
Oc1c(Cl)cc(Cl)cc1C1=NNC(c2ccc(Cl)cc2)C1 (centres undefined)	?	-34.7%	-24.1%	8.91µM*	7.4%
CCC(O)(CC)C(=O)N/N=C/c1cc(Br)cc(Br)c1O	14.6µM*	20.6µM*	3.16µM*	0.794µM*	11.2%
CCOC(=O)c1ccc(NC(=O)Cn2cc(C(=O)c3ccc(CC)cc3)c(=O)c3ccc(C)nc32)cc1	5.8µM*	11.6µM*	nt	nt	5.3%
O=C(C[C@@H]1C/C=C\CC[C@@H](Cc2ccc(F)cc2)C(=O)OC[C@@H](Cc2ccccc2)NC1=O)NCCO	?	14.6µM*	nt	nt	1.1%
CCCCOc1ccc(CSC(CC(=O)O)C(=O)O)cc1 (centres undefined)	-3.2%	8.1%	-16.4%	2.24µM*	0.0%
CC(C)Cc1ccc(C(C)/C=C2/CCC(CN3CCCCC3)C2=O)cc1 (centres undefined)	2.91µM*	2.91µM*	nt	nt	nt
COCCOCCn1c(CCCO)nc2ccccc21	-10.2%	-3.7%	2.1%	-23.9%	1.1%
COc1ccc(OCC(O)CN2CCc3ccccc3C2)cc1 (centres undefined)	2.7%	-6.1%	5.1%	1.4%	2.6%
COC(=O)c1cc(-c2ccc(OC)cc2F)nc2nc(SC)[nH]c(=O)c12	?	-26.5%	-4.3%	-4.6%	4.7%[0.0935 µM]
S=C(NNc1cccc(Cl)c1)NC1CCCCC1	?	?	1.41µM*	0.316µM*	10.1%
SMILES	TDP1 cell noCPT	DT40 TDP1 CPT	Gal4-VP16 FLuc	RORgamma inh	TDP1 inh
CCCCCNC(=O)c1nc(-c2c(F)cccc2F)oc1-c1ccccc1	20.6µM*	?	nt	nt	nt
O=C(CCN1CCc2ccccc2C1)Nc1ccccc1	-28.9%	0.7%	3.4%	18.8%	7.3%
O=C(NCc1ccccc1)C(c1ccc(C(F)(F)F)cc1)n1c(=O)c(-c2cc3ccccc3[nH]2)nc2ccccc21 (centres undefined)	14.6µM*	?	nt	nt	nt
CC(C)C[C@H]1CNC(=S)N1C[C@H]1CCCN1C[C@H](Cc1ccc(O)cc1)N1C[C@H](Cc2ccccc2)N(CC2CCCCC2)C1=S	18.4µM*	?	nt	nt	nt
Cc1ccccc1N(CC(=O)NCCSC1CCCCC1)S(=O)(=O)c1ccccc1	?	?	0.3%	21.9%	2.0%
Nc1c(C(=O)C2CC2)sc2nc(-c3ccccc3)cc(C(F)(F)F)c12	15.6%	1.1%	?	?	-2.6%
CCN(CC)c1ccc(C2Nc3cccc4cccc(c34)N2)cc1	16.4µM*	?	-0.8%	-41.5%	nt
Cc1ccc2nc(NC3=NCN(Cc4ccccc4)CN3)nc(C)c2c1	nt	nt	-13.8%	-11.8%	0.0%
Cc1cc(C(=O)NNC(=O)c2ccc(C(F)(F)F)cc2)no1	-13.7%	3.8%	2.5%	5.6%	2.6%
COc1cccc(OC)c1OCCCCc1c(C)n[nH]c1C	?	25.9µM*	-6.1%	24.4%	2.5%
COc1ccc(C2=NS(=O)(=O)N(C)C(C(=O)NCc3ccccc3)=C2)cc1OC	?	?	-4.6%	7.9%	-8.6%
COc1cc(=O)n2c(c1C(=O)NCc1ccco1)CCN(Cc1ccc(F)cc1Cl)CC2	2.91µM*	0.206µM*	nt	nt	nt
Cc1cccc(CNc2cc(-c3ccc(N(C)C)cc3)ncn2)c1	?	-25.5%	-7.5%	?	18.4%[56.1 µM]
COc1cccc(C(C)(O)c2nc(-c3ccccc3OC)cs2)c1 (centres undefined)	-93.5%	?	nt	nt	nt
